# Laboratory results taken from PubChem BioAssay (NCATS).
# Records with an inconclusive call do not appear. Calls of active or inactive are those of the source. Unless noted, calls follow the shape of the dose curve; as a rule, active = well fitted curve in the direction sought with a large enough effect; inconclusive = small, poorly fitted or top-dose-only effect, or another doubt; inactive = no such curve, though single readings can be large; an effect the other way counts as inactive or inconclusive.
# Legend:
# [1] = qHTS drug screen for cell cycle checkpoint inhibitors in PARPi-resistant BRCA-mutant ovarian cancer cell lines. (AID 1963452; calls by dose curve); settings: PEO1/OlaR viability, CellTiter-Glo luminescence, 96 h, stronger effect = lower value
# Method in brief: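 PEO1, PEO4 and PEO1/OlaR ovarian cancer cells, 600 per well, exposed 96 h at 37C to a dilution series. Viability read by CellTiter-Glo luminescence, normalized to DMSO and empty wells; activity summarized as Z-AUC.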
# [2] = molecular target: Cytochrome P450 2C9 (Homo sapiens) (UniProt P11712); test: qHTS for inhibitors of CYP2C9 against the NCATS DSHEA and TCM libraries (AID 1919973); settings: recombinant CYP2C9 enzyme activity, luminescence; series mostly up to 18.8 µM;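 also: luminogenic pro-luciferin CYP2C9 substrate turned into luciferin with NADPH regeneration; % is scaled to controls: 0 for no effect and ±100 for the full control effect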
# Method in brief: (§1)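 Light output from converted D-luciferin reports remaining CYP activity. Compounds preincubate with enzyme and substrate for 15 min; NADPH regeneration (1x final) runs the reaction for 30-45 min.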
# [3] = molecular target: Cytochrome P450 2C19 (Homo sapiens) (UniProt P33261); test: qHTS for inhibitors of CYP2C19 against the NCATS DSHEA and TCM libraries (AID 1919974); settings: CYP2C19 enzyme inhibition, luminescence qHTS; series mostly up to 18.8 µM;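 also: luminescence from luciferin released by CYP2C19 oxidation of a pro-luciferin substrate; % is scaled to controls: 0 for no effect and ±100 for the full control effect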
# Method in brief: as §1
# [4] = KB-3-1 P-gp reporter qHTS against the NCATS DSHEA and TCM libraries (AID 1919975); settings: KB-3-1 parental cells, CellTiter-Glo luminescence viability, 72 h; series mostly up to 14.4 µM; also: 0% is about no effect
# Method in brief: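 KB-3-1 parental line, 1536-well qHTS: cells seeded, ~4 h attachment, pintool compound addition, ~72 h at 37C, then CellTiter-Glo, 30 min RT, luminescence. Concentration-response format.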
# [5] = molecular target: Cytochrome P450 1A2 (Homo sapiens) (UniProt P05177); test: qHTS for inhibitors of CYPIA2 against the NCATS DSHEA and TCM libraries (AID 1919976); settings: recombinant CYP1A2 enzyme activity, luminescence; series mostly up to 20.3 µM;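 also: light from luciferin formed by CYP1A2 from a pro-luciferin substrate; % is scaled to controls: 0 for no effect and ±100 for the full control effect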
# Method in brief: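 In this quantitative HTS, inhibition of recombinant human CYP1A2 was measured as loss of luciferin-derived luminescence. Turnover ran 30-45 min at RT after NADPH regeneration solution was added.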
# [6] = qHTS Counterscreen for compound interference against the NCATS DSHEA and TCM libraries (AID 1919978); settings: firefly luciferase detection reagent interference, luminescence;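 also: compounds preincubated with 1 µM D-luciferin or buffer before detection reagent; % of control where 0% means no effect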
# Method in brief: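 Compounds, titrated from 19.5 nM to 39.8 uM final, were pinned onto 1 uM D-luciferin or plain 100 mM potassium phosphate. After 15 min at room temperature, luciferin detection reagent was added for 30 min before the luminescence read.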
# [7] = Dual reporter qHTS for agonist of Pregnane X Receptor (hPXR) against the NCATS DSHEA and TCM libraries: Fluorescence readout (AID 1920058); settings: PXR dual reporter cells; series mostly up to 22 µM; also: 0% is about no effect
# Method in brief: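 Measures viability of the PXR reporter HepG2 line by protease-substrate fluorescence (405/540 nm), taken 1 h after CellTiter-Fluor addition. Substances are tested as concentration series over a ~24 h exposure, with rifampicin as agonist control.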
# [8] = molecular target: Nuclear receptor subfamily 1 group I member 2 (Homo sapiens) (UniProt O75469); test: Dual reporter qHTS for agonist of Pregnane X Receptor (hPXR) against the NCATS DSHEA and TCM libraries: Luminescence readout (AID 1920059); settings: hPXR dual reporter cells, luciferase luminescence agonist; series mostly up to 22 µM; also: 0% is about no effect
# Method in brief: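 Luminescent PXR reporter read (ONE-Glo) after a CellTiter-Fluor viability read, following 24 h, 37C treatment of HepG2 cells stably carrying hPXR-Luc.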
# [9] = molecular target: Nuclear receptor subfamily 1 group I member 2 (Homo sapiens) (UniProt O75469); test: Dual reporter qHTS for antagonist of Pregnane X Receptor (hPXR) against the NCATS DSHEA and TCM libraries: Luminescence Readout (AID 1920060); settings: hPXR dual reporter cells, luciferase luminescence, antagonist mode; series mostly up to 22 µM;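 also: HepG2 cells carrying hPXR luciferase reporter stimulated with rifampicin at 2 µM; 0% is about no effect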
# Method in brief: (§2)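 Antagonist mode: rifampicin 2 uM final co-added with compounds to hPXR-LucHepG2 cells for 24 h at 37C. Viability by CellTiter-Fluor, Ex/Em 405/540 nm, 1 h; reporter by ONE-Glo luminescence.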
# [10] = Dual reporter qHTS for antagonist of Pregnane X Receptor (hPXR) against the NCATS DSHEA and TCM libraries: Fluorescence Readout (AID 1920061); settings: PXR dual reporter cells, antagonist mode; series mostly up to 22 µM; also: 0% is about no effect
# Method in brief: as §2
# [11] = measured here: PEO1 parental Z-AUC
# Sequence of Nuclear receptor subfamily 1 group I member 2 (Homo sapiens) (O75469 whole entry, looked up): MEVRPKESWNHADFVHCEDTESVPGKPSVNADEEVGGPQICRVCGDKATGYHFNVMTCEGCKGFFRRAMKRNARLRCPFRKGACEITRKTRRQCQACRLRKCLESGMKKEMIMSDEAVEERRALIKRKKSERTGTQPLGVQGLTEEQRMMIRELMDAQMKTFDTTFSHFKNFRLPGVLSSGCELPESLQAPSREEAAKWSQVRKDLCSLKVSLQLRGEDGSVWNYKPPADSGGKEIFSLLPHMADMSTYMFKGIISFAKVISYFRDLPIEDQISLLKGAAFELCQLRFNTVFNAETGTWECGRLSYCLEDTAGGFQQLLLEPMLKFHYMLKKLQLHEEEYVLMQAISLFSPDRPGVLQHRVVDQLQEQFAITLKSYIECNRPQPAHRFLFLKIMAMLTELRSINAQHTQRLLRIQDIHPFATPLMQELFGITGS
# Sequence of Cytochrome P450 1A2 (Homo sapiens) (P05177 whole entry, looked up): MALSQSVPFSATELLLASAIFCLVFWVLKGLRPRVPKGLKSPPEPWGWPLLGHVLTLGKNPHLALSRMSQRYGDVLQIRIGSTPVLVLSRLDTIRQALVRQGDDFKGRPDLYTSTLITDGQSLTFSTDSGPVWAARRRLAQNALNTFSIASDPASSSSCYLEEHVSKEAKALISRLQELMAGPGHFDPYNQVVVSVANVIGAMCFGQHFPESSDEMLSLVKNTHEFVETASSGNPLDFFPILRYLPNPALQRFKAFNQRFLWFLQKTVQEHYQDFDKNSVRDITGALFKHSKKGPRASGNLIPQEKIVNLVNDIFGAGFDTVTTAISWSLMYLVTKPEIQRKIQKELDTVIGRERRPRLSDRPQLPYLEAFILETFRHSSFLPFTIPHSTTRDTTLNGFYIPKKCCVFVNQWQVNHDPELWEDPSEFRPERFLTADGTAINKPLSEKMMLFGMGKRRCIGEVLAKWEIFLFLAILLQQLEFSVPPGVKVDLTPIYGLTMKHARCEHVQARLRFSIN
# Sequence of Cytochrome P450 2C19 (Homo sapiens) (P33261 whole entry, looked up): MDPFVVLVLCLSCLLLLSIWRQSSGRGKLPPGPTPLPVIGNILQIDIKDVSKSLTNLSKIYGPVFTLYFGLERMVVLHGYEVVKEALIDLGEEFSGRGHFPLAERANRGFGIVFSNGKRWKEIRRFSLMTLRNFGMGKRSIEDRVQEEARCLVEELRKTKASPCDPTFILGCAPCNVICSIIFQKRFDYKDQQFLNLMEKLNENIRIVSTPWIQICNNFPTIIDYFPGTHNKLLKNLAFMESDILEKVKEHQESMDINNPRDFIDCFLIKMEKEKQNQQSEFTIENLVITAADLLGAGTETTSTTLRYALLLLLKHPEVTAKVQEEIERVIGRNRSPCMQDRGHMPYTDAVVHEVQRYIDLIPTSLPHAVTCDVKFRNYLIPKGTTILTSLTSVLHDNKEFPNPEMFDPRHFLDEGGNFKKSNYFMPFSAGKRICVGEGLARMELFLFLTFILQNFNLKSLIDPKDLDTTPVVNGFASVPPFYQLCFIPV
# Sequence of Cytochrome P450 2C9 (Homo sapiens) (P11712 whole entry, looked up): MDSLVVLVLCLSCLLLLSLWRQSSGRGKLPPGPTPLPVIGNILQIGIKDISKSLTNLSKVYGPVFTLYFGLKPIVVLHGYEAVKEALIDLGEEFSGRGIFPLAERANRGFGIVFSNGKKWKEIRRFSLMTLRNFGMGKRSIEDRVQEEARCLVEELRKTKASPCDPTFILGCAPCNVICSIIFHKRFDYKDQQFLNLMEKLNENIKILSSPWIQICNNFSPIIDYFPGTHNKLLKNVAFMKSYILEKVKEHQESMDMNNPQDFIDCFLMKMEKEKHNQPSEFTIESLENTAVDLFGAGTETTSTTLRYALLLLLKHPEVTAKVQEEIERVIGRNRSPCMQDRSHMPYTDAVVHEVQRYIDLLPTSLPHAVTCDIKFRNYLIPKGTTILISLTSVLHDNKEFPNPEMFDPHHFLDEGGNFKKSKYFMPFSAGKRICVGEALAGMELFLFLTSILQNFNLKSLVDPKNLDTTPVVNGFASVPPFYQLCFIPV
compound,measurement,setting,value
CC[C@]1(O)CC2CN(CCc3c([nH]c4ccccc34)[C@@](C(=O)OC)(c3cc4c(cc3OC)N(C)[C@H]3[C@@](O)(C(=O)OC)[C@H](OC(C)=O)[C@]5(CC)C=CCN6CC[C@]43[C@@H]65)C2)C1 (stereo partly drawn),Z-AUC,[1],-0.152 (inactive)
same,Z-AUC,[1]; [11],-1.01
same,Z-AUC,[1]; measured here: PEO4 Z-AUC,-0.893
Cc1c(F)cc(C(=O)NC2CC2)cc1-c1c(F)cn2c(C(C)(C)C)nnc2c1F,Z-AUC,[1],0.645 (inactive)
same,Z-AUC,[1]; [11],0.963
same,Z-AUC,[1]; measured here: PEO4 Z-AUC,1.81
Cn1cncc1C(N)(c1ccc(Cl)cc1)c1ccc2c(c1)c(-c1cccc(Cl)c1)cc(=O)n2C (stereo not drawn),Z-AUC,[1],-1.06 (inactive)
same,Z-AUC,[1]; [11],-0.892
same,Z-AUC,[1]; measured here: PEO4 Z-AUC,-0.873
COc1ccc(C(=O)C2CCN(CC(=O)N(Cc3nc4c(c(=O)[nH]3)COCC4)CC3CC3)CC2)cc1,Z-AUC,[1],-0.974 (inactive)
same,Z-AUC,[1]; [11],-0.643
same,Z-AUC,[1]; measured here: PEO4 Z-AUC,-0.695
Cc1cc(C)c(CNC(=O)c2cc(-c3ccc(CN4CCOCC4)cc3)cc3c2cnn3C2CCCC2)c(=O)[nH]1,Z-AUC,[1],0.564 (inactive)
same,Z-AUC,[1]; [11],-0.591
same,Z-AUC,[1]; measured here: PEO4 Z-AUC,0.1
C=CC(=O)Nc1cccc(Nc2nc(Nc3ccc(N4CCN(C(C)=O)CC4)cc3OC)ncc2C(F)(F)F)c1,Z-AUC,[1],-0.226 (inactive)
same,Z-AUC,[1]; [11],0.717
same,Z-AUC,[1]; measured here: PEO4 Z-AUC,-0.058
Cc1ccc(-c2ccc3ncc4c(c3n2)n(C2CCN(C(=O)[C@H](C)O)CC2)c(=O)n4C)cn1,Z-AUC,[1],-1.81 (inactive)
same,Z-AUC,[1]; [11],-2.34
same,Z-AUC,[1]; measured here: PEO4 Z-AUC,-2.23
O=C(NOCC(O)CO)c1ccc(F)c(F)c1Nc1ccc(I)cc1F (stereo not drawn),Z-AUC,[1],-1.69 (inactive)
same,Z-AUC,[1]; [11],-1.32
same,Z-AUC,[1]; measured here: PEO4 Z-AUC,-0.907
OC[C@H]1O[C@@H](OC[C@H]2O[C@@H](OC/C=C/c3ccccc3)[C@H](O)[C@@H](O)[C@@H]2O)[C@@H](O)[C@@H]1O,outcome,[2],inactive
same,Potency,[3],inactive
same,outcome,[4],inactive
same,Potency,[5],inactive
same,max response,[6],-0.863% (inactive)
same,outcome,[7],inactive
same,outcome,[8],inactive
same,outcome,[9],inactive
same,outcome,[10],inactive
